According to the supplement of paper PMC8728848:
The entries come from a sample that favours the strongest signals as a whole.

Legend:
Assay in all cases: glycan array binding signal (z-score within array); higher = stronger binding
Conditions in all cases: glycan notation: IUPAC condensed, linker removed
Fuc(a1-2)Gal = molecular target: Fuc(a1-2)Gal
Summary of the method: (§1)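 Arrays were curated from the Consortium for Functional Glycomics database, 3228 in total, and kept only where the protein sequence was available. Binding is expressed as a within-array Z-score. This score was averaged across arrays of the same protein sequence at different concentrations or buffers and across linkers, and negative values can be read as non-binding.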

[1] = molecular target: Fuc(a1-2)Gal(b1-3)GalNAc(a1-3)[Fuc(a1-2)]Gal(b1-4)Glc
Summary of the method: as §1

[2] = molecular target: Fuc(a1-2)Gal(b1-3)GalNAc(b1-3)Gal(a1-4)Gal(b1-4)Glc
Summary of the method: as §1

[3] = molecular target: Fuc(a1-2)Gal(b1-3)GlcNAc6S
Summary of the method: as §1

[4] = molecular target: Fuc(a1-2)Gal(b1-3)[Fuc(a1-4)]GlcNAc(b1-2)Man(a1-3)[Fuc(a1-2)Gal(b1-3)[Fuc(a1-4)]GlcNAc(b1-2)Man(a1-6)]Man(b1-4)GlcNAc(b1-4)[Fuc(a1-6)]GlcNAc(b1-4)[Fuc(a1-6)]GlcNAc
Summary of the method: as §1

[5] = molecular target: Fuc(a1-2)Gal(b1-4)GlcNAc(b1-3)Gal(b1-4)GlcNAc
Summary of the method: as §1

[6] = molecular target: Fuc(a1-2)Gal(b1-4)GlcNAc(b1-6)GalNAc
Summary of the method: as §1

[7] = molecular target: Fuc(a1-2)Gal(b1-4)[Fuc(a1-3)]GlcNAc(b1-3)[Neu5Ac(a2-6)Gal(b1-4)GlcNAc(b1-6)]Gal(b1-4)Glc
Summary of the method: as §1

Fuc(a1-2)Gal6S(b1-4)Glc = molecular target: Fuc(a1-2)Gal6S(b1-4)Glc
Summary of the method: as §1

[8] = molecular target: Fuc(a1-2)Gal6S(b1-4)Glc6S
Summary of the method: as §1

Fuc(a1-2)[Gal(a1-3)]Gal = molecular target: Fuc(a1-2)[Gal(a1-3)]Gal
Summary of the method: as §1

[9] = molecular target: Fuc(a1-2)[Gal(a1-3)]Gal(b1-3)GlcNAc(b1-2)Man(a1-3)[Fuc(a1-2)[Gal(a1-3)]Gal(b1-3)GlcNAc(b1-2)Man(a1-6)]Man(b1-4)GlcNAc(b1-4)GlcNAc
Summary of the method: as §1

[10] = molecular target: Fuc(a1-2)[Gal(a1-3)]Gal(b1-4)Glc
Summary of the method: as §1

[11] = molecular target: Fuc(a1-2)[GalNAc(a1-3)]Gal(b1-3)GlcNAc(b1-6)GalNAc
Summary of the method: as §1

[12] = molecular target: Fuc(a1-2)[GalNAc(a1-3)]Gal(b1-4)GlcNAc(b1-6)GalNAc
Summary of the method: as §1

[13] = molecular target: Fuc(a1-2)[GalNAc(a1-4)]Gal(b1-4)GlcNAc
Summary of the method: as §1

[14] = molecular target: Fuc(a1-2)[GalNAc(b1-3)]Gal
Summary of the method: as §1

[15] = molecular target: Fuc(a1-3)[Gal(b1-4)]GlcNAc(b1-6)[Gal(b1-3)GlcNAc(b1-3)]Gal(b1-4)Glc
Summary of the method: as §1

Gal(a1-2)Gal = molecular target: Gal(a1-2)Gal
Summary of the method: as §1

[16] = molecular target: Gal(a1-3)Gal(b1-4)GlcNAc(b1-2)Man
Summary of the method: as §1

[17] = molecular target: Gal(a1-3)Gal(b1-4)GlcNAc(b1-6)GalNAc
Summary of the method: as §1

Gal(a1-4)Gal(b1-4)GlcNAc = molecular target: Gal(a1-4)Gal(b1-4)GlcNAc
Summary of the method: as §1

Gal(b1-3)Gal(b1-4)GlcNAc = molecular target: Gal(b1-3)Gal(b1-4)GlcNAc
Summary of the method: as §1

Gal(b1-3)GalNAc = molecular target: Gal(b1-3)GalNAc
Summary of the method: as §1

[18] = molecular target: Gal(b1-3)GlcNAc(a1-3)Gal(b1-4)GlcNAc
Summary of the method: as §1

[19] = molecular target: Gal(b1-3)GlcNAc(b1-3)Gal(b1-4)GlcNAc(b1-2)[Gal(b1-3)GlcNAc(b1-3)Gal(b1-4)GlcNAc(b1-6)]Man(a1-6)[Gal(b1-3)GlcNAc(b1-3)Gal(b1-4)GlcNAc(b1-2)Man(a1-3)]Man(b1-4)GlcNAc(b1-4)[Fuc(a1-6)]GlcNAc
Summary of the method: as §1

[20] = molecular target: Gal(b1-3)GlcNAc(b1-6)GalNAc
Summary of the method: as §1

Gal(b1-3)GlcNAc6S = molecular target: Gal(b1-3)GlcNAc6S
Summary of the method: as §1

Gal(b1-4)GlcNAc = molecular target: Gal(b1-4)GlcNAc
Summary of the method: as §1

[21] = molecular target: Gal(b1-4)GlcNAc(b1-3)Gal(b1-3)GalNAc
Summary of the method: as §1

[22] = molecular target: Gal(b1-4)GlcNAc(b1-3)Gal(b1-4)GlcNAc
Summary of the method: as §1

[23] = molecular target: Gal(b1-4)GlcNAc(b1-6)GalNAc
Summary of the method: as §1

Gal3S6S(b1-4)GlcNAc6S = molecular target: Gal3S6S(b1-4)GlcNAc6S
Summary of the method: as §1

GalNAc(a1-3)GalNAc = molecular target: GalNAc(a1-3)GalNAc
Summary of the method: as §1

[24] = molecular target: GalNAc(a1-3)GalNAc(b1-3)Gal(a1-4)Gal(b1-4)GlcNAc
Summary of the method: as §1

GalNAc(b1-3)Gal = molecular target: GalNAc(b1-3)Gal
Summary of the method: as §1

[25] = molecular target: GalNAc(b1-3)Gal(a1-6)Gal(b1-4)Glc
Summary of the method: as §1

[26] = molecular target: GalNAc(b1-4)GlcNAc(b1-2)Man
Summary of the method: as §1

GalNAc(b1-4)GlcNAc6S = molecular target: GalNAc(b1-4)GlcNAc6S
Summary of the method: as §1

GlcNAc(b1-4)GlcNAc = molecular target: GlcNAc(b1-4)GlcNAc
Summary of the method: as §1

[27] = molecular target: GlcNAc(b1-4)GlcNAc(b1-4)GlcNAc
Summary of the method: as §1

GlcNAc(b1-6)GalNAc = molecular target: GlcNAc(b1-6)GalNAc
Summary of the method: as §1

Kdn(a2-6)Gal(b1-4)GlcNAc = molecular target: Kdn(a2-6)Gal(b1-4)GlcNAc
Summary of the method: as §1

[28] = molecular target: Neu5Ac(a2-3)Gal(b1-3)GalNAc
Summary of the method: as §1

[29] = molecular target: Neu5Ac(a2-3)Gal(b1-3)GlcNAc(b1-4)Gal(b1-4)Glc
Summary of the method: as §1

[30] = molecular target: Neu5Ac(a2-3)Gal(b1-4)GlcNAc(b1-3)Gal(b1-4)GlcNAc
Summary of the method: as §1

[31] = molecular target: Neu5Ac(a2-3)Gal(b1-4)GlcNAc(b1-3)[Neu5Ac(a2-3)Gal(b1-4)GlcNAc(b1-6)]GalNAc
Summary of the method: as §1

[32] = molecular target: Neu5Ac(a2-3)Gal(b1-4)GlcNAc6S
Summary of the method: as §1

[33] = molecular target: Neu5Ac(a2-8)Neu5Ac(a2-3)Gal(b1-3)GalNAc(b1-4)[Neu5Ac(a2-8)Neu5Ac(a2-3)]Gal(b1-4)Glc
Summary of the method: as §1

[34] = molecular target: Neu5Ac(a2-8)Neu5Ac(a2-3)Gal(b1-4)GlcNAc
Summary of the method: as §1

[35] = molecular target: Neu5Ac(a2-8)Neu5Ac(a2-8)Neu5Ac(a2-8)Neu5Ac(a2-3)[GalNAc(b1-4)]Gal(b1-4)Glc
Summary of the method: as §1

[36] = molecular target: Neu5Gc(a2-8)Neu5Ac(a2-3)Gal(b1-4)GlcNAc
Summary of the method: as §1

[37] = molecular target: Neu5Gc(a2-8)Neu5Gc(a2-6)Gal(b1-4)GlcNAc
Summary of the method: as §1

B1: MGL (Homo sapiens), Q8IUN9 (protein)
chain: MTRTYENFQYLENKVKVQGFKNGPLPLQSLLQRLCSGPCHLLLSLGLGLLLLVIICVVGFQNSKFQRDLVTLRTDFSNFTSNTVAEIQALTSQGSSLEETIASLKAEVEGFKQERQAGVSELQEHTTQKAHLGHCPHCPSVCVPVHSEMLLRVQQLVQDLKKLTCQVATLNNNASTEGTCCPVNWVEHQDSCYWFSHSGMSWAEAEKYCQLKNAHLVVINSREEQNFVQKYLGSAYTWMGLSDPEGAWKWVDGTDYATGFQNWKPGQPDDWQGHGLGGGEDCAHFHPDGRWNDDVCQRPYHWVCEAGLGQTSQESH
Fuc(a1-2)Gal
  glycan array binding signal (z-score): -0.232
[1]
  glycan array binding signal (z-score): -0.246
[2]
  glycan array binding signal (z-score): -0.242
[3]
  glycan array binding signal (z-score): -0.178
[4]
  glycan array binding signal (z-score): -0.238
[5]
  glycan array binding signal (z-score): -0.247
[6]
  glycan array binding signal (z-score): 3.85
[7]
  glycan array binding signal (z-score): -0.247
Fuc(a1-2)Gal6S(b1-4)Glc
  glycan array binding signal (z-score): -0.242
[8]
  glycan array binding signal (z-score): -0.254
Fuc(a1-2)[Gal(a1-3)]Gal
  glycan array binding signal (z-score): -0.241
[9]
  glycan array binding signal (z-score): -0.249
[10]
  glycan array binding signal (z-score): -0.237
[11]
  glycan array binding signal (z-score): 3.6
[12]
  glycan array binding signal (z-score): 4.98
[13]
  glycan array binding signal (z-score): 3.39
[14]
  glycan array binding signal (z-score): 4.3
[15]
  glycan array binding signal (z-score): -0.251
Gal(a1-2)Gal
  glycan array binding signal (z-score): -0.25
[16]
  glycan array binding signal (z-score): -0.252
[17]
  glycan array binding signal (z-score): 3.79
Gal(a1-4)Gal(b1-4)GlcNAc
  glycan array binding signal (z-score): -0.232
Gal(b1-3)Gal(b1-4)GlcNAc
  glycan array binding signal (z-score): -0.245
Gal(b1-3)GalNAc
  glycan array binding signal (z-score): -0.242
[18]
  glycan array binding signal (z-score): -0.245
[19]
  glycan array binding signal (z-score): -0.049
[20]
  glycan array binding signal (z-score): 3.24
Gal(b1-3)GlcNAc6S
  glycan array binding signal (z-score): -0.249
Gal(b1-4)GlcNAc
  glycan array binding signal (z-score): -0.243
[21]
  glycan array binding signal (z-score): -0.27
[22]
  glycan array binding signal (z-score): -0.242
[23]
  glycan array binding signal (z-score): 4.14
Gal3S6S(b1-4)GlcNAc6S
  glycan array binding signal (z-score): -0.242
GalNAc(a1-3)GalNAc
  glycan array binding signal (z-score): 0.346
[24]
  glycan array binding signal (z-score): 0.634
GalNAc(b1-3)Gal
  glycan array binding signal (z-score): 3.3
[25]
  glycan array binding signal (z-score): 3.77
[26]
  glycan array binding signal (z-score): 3.9
GalNAc(b1-4)GlcNAc6S
  glycan array binding signal (z-score): 4.05
GlcNAc(b1-4)GlcNAc
  glycan array binding signal (z-score): -0.243
[27]
  glycan array binding signal (z-score): -0.253
GlcNAc(b1-6)GalNAc
  glycan array binding signal (z-score): 4.7
Kdn(a2-6)Gal(b1-4)GlcNAc
  glycan array binding signal (z-score): -0.245
[28]
  glycan array binding signal (z-score): -0.241
[29]
  glycan array binding signal (z-score): -0.251
[30]
  glycan array binding signal (z-score): -0.238
[31]
  glycan array binding signal (z-score): -0.527
[32]
  glycan array binding signal (z-score): -0.244
[33]
  glycan array binding signal (z-score): -0.243
[34]
  glycan array binding signal (z-score): -0.259
[35]
  glycan array binding signal (z-score): 3.54
[36]
  glycan array binding signal (z-score): -0.237
[37]
  glycan array binding signal (z-score): -0.246
